Screens as filed in PubChem BioAssay.
IL-1B inflam inh: inflammasome signaling inhibition, IL-1 beta readout | activity change, % at 57.5 µM | hit rate 4.7% among 360,000 | THP-1 LPS/ATP IL-1B secretion, AlphaLISA, 16 h; stronger effect = lower value; in the data active means activity change below about -50%; inconclusive means mostly about -30% to -49%
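Secreted IL-1B measured by AlphaLISA bead assay after 16 h compound exposure of THP-1 cells; compounds (final up to 57.5 uM) added 1 h before LPS (250 ng/mL) and ATP (1.25 mM) stimulation; lower signal means less secretion.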
HT1080-NT tox: kills 2HG-producing HT-1080-NT fibrosarcoma cells; Potency, µM (titrated, usually from 46.1 µM), for inactives: at the highest dose activity, negative = less viability, hits mostly cytotoxic; hit rate 1.6% among 360,000; HT-1080-NT fibrosarcoma viability, CellTiter-Glo ATP luminescence, 48 h; AID 686970;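 further: NT is the 2HG producing partner of a matched IDH1 knockdown line; potency means the concentration at half of the fitted maximal effect; 0% = DMSO-treated cells and -100% = media-only wells without cells; nearly all actives have a fitted effect of over 55% in size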
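A 48-hour cytotoxicity screen used HT-1080-NT cells plated 2 hours before compound delivery. ATP-based CellTiter-Glo luminescence measured viability, normalized to DMSO and no-cell controls.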
DT40 TDP1 CPT: growth inhibition of DT40 Tdp1-/-;hTDP1 cells with camptothecin (screen for TDP1 inhibitors); chicken DT40 Tdp1-/-;hTDP1 cells + 20 nM CPT, ATP luminescence, 48 h; Potency, µM (top dose mostly 46.2 µM), for inactives: at the top dose activity change, negative = growth inhibition, actives largely listed as inhibitors; hit rate 12% among 420,000; further: potency means the concentration at half of the fitted maximal effect; nearly all actives have a fitted effect of over 55% in size
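Chicken DT40 Tdp1-/- cells stably complemented with human TDP1 were seeded at 400 cells/well in medium containing 20 nM camptothecin, exposed to pin-transferred compounds, and grown at 37 °C for at least 48 hr. Viability was read as ATP luminescence.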
DT40 TDP1 no CPT: qHTS for Inhibitors of human tyrosyl-DNA phosphodiesterase 1 (TDP1): qHTS in cells in absence of CPT; DT40 Tdp1-/- hTDP1 cells, no CPT, ATP luminescence, 48 h; Potency, µM (titrated, usually from 46.2 µM), inactives show at the top dose activity change, negative = growth inhibition, hits mostly inhibitors; hit rate 15% among 420,000; AID 686978, 2013; further: potency means the concentration at half of the fitted maximal effect; nearly all actives have a fitted effect of over 55% in size
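Seeded 400 DT40-hTDP1 cells/well (vehicle DMSO, no 20 nM CPT); pinned compounds; ≥48 hr at 37 °C; CellTiter-Glo luminescence as viability measure.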
HT1080 IDH1KD tx: kills HT-1080 cells with IDH1 knockdown. HT-1080 IDH1 knockdown viability, ATP luminescence, 48 h. Potency, µM (titrated, usually from 46.1 µM), inactives show at the top dose activity, negative = toxicity, actives largely listed as cytotoxic. hit rate 2% among 360,000. AID 686971;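 further: potency means the concentration at half of the fitted maximal effect; 0% = DMSO wells and -100% = cell-free medium wells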
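% activity derives from luminescence (CellTiter-Glo), normalised to DMSO and no-cell wells. HT-1080-IDH1KD cells, 750/well, had 48 h compound exposure at 37 °C.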
An asterisk follows results filed as active; ? = inconclusive; · = not tested or not shown. Most compounds without a hit are left out; they make up all but 19% or so of the library. Unless noted, the call rests on the fitted dose curve; in most records, active means well fitted curve in the direction sought with a large enough effect; inconclusive means small, poorly fitted or top-dose-only effect, or another doubt; inactive means no such curve, though single readings can be large; an effect the other way counts as inactive or inconclusive. Unless noted, on the % scale 0 is the no-effect control and ±100 the full control effect.

SMILES	IL-1B inflam inh	HT1080-NT tox	DT40 TDP1 CPT	DT40 TDP1 no CPT	HT1080 IDH1KD tx
CSc1cc(-c2ccc(Cl)cc2)c(C(=O)N2CCCC2)s1	-15	-2%	-24%	?	-2%
COc1ccccc1N1CCN(C(=O)CSc2nc(-c3ccc(C(C)C)cc3)no2)CC1	·	·	23µM*	6.5µM*	·
Cc1c(C(=O)Nc2cccc(C#N)c2)sc2nc3n(c(=O)c12)CCCCC3	·	·	16µM*	13µM*	·
Cc1ccc(S(=O)(=O)c2c(N)n(CCC(C)C)c3nc4ccccc4nc23)cc1	-63*	?	?	?	?
Cc1cc(Br)ccc1NC(=O)CN(C)C(=O)Cn1c(=O)cnc2ccccc21	6	-3%	-29%	-10%	5%
COc1cc(C(=O)NCc2ccc3c(c2)CCN3C(=O)c2ccc(Cl)cc2)cc(OC)c1OC	·	·	23µM*	15µM*	·
Cn1c(=O)n(C)c2cc(CNC(=O)[C@H]3O[C@@H](n4ccc(=O)[nH]c4=O)[C@H](O)[C@@H]3O)ccc21	-21	21%	5%	11%	3%
Oc1ccccc1N=Cc1c(O)ccc2oc3c(c12)CCCC3	26	-4%	?	?	-10%
COc1ccc(NC(=O)C2C3C=CC4(O3)C2C(=O)N(CCCN2CCCCC2)C4C(=O)NC2CCCC(C)C2C)cc1 (stereo not drawn)	-7	-4%	18%	0%	0%
C(=Nc1cnc2ccccc2c1)c1ccncc1	·	·	-3%	-10%	·
O=C1OCCC1Sc1nnc(-c2ccccc2Cl)n1Cc1ccccc1 (stereo not drawn)	10	-1%	-7%	-14%	0%
CCOC(=O)C[C@H]1c2ccccc2S(=O)(=O)N1Cc1cccc(C(F)(F)F)c1	23	0%	?	13µM*	0%
Brc1ccc(-c2cn3ccccc3n2)s1	4	-24%	7.3µM*	23µM*	-23%
c1ccc(CCn2nnnc2C(c2cccs2)N2CCN(Cc3ccc4c(c3)OCO4)CC2)cc1 (stereo not drawn)	?	-14%	?	23µM*	-27%
CCC(=O)N1CCC1(C)C(=O)Nc1cccc2cccnc12 (stereo not drawn)	2	11%	1%	-16%	1%
O=C(COC(=O)/C=C/c1cccc(F)c1)NNC(=O)c1ccccc1	-15	5%	5%	8%	-1%
Cc1ccc(-n2ncc3c(NCCCN4CCOCC4)ncnc32)cc1C	·	·	?	23µM*	·
COc1ccc(-c2[nH]ncc2-c2nc(C)cs2)c(O)c1	-13	-8%	-4%	-23%	-9%
COc1ccc(Oc2nc3c(c(=O)n(C)c(=O)n3C)n2C)cc1	0	-10%	?	-25%	-7%
CCCCn1c(SCC(=O)c2ccccc2)nc2c(sc3ccccc32)c1=O	·	·	-12%	-16%	·
C=CCn1c(SCC(=O)Nc2cc(C)on2)nc2ccccc21	3	9%	-23%	-12%	6%
COc1ccc(CCN2C(=O)c3[nH]nc(-c4ccccc4O)c3C2c2ccccc2)cc1OC (stereo not drawn)	?	?	18µM*	21µM*	33µM*
C(=C\c1ccccn1)/c1ccncc1	-26	6%	-10%	-9%	11%
COc1ccc(NCc2ccc([N+](=O)[O-])s2)c(OC)c1	-8	6%	16µM*	?	10%
COc1cc(OC)c(NC(=O)c2cc(CN3CCOCC3)on2)cc1Cl	·	·	1%	-19%	·
C=CCN1CCCC1CNC(=O)c1cc(S(N)(=O)=O)cc(OC)c1OC (stereo not drawn)	·	·	-1%	-6%	·
COc1ccc(-n2[nH]c3c(cnc4ccccc43)c2=O)cc1	-21	-5%	-5%	-1%	-29%
